Experiments:
Experiment in all cases: log2 ratio of Biotin-Ahx-Ub-VS probe labelling (fragment/DMSO); higher = less target engagement (more negative = stronger competition), active = hit call of the paper (q ≤ 0.05, log2 ratio ≤ -1)
Conditions in all cases: compound concentration: 200 uM; treatment time: 3 h
USP34 = USP34 (UniProt Q70CQ2)
Summary of the method: (§1)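 Each value is an average log2 ratio of fragment to vehicle, tested by unpaired t-test. The underlying Spectronaut label-free quantities were global-median-normalised, and only proteins with ≥2 unique peptides were included. Triplicate HEK293T lysate samples (495 µg) were exposed to fragment at 200 µM or vehicle for 3 h, then to Biotin-Ahx-Ub-VS at 0.5 µM final for 1 h, before NeutrAvidin enrichment of labelled DUBs, LysC and trypsin digestion, and diaPASEF LC-MS/MS.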

USP36 = molecular target: T1, USP36 (UniProt Q9P275)
T1 sequence (whole entry): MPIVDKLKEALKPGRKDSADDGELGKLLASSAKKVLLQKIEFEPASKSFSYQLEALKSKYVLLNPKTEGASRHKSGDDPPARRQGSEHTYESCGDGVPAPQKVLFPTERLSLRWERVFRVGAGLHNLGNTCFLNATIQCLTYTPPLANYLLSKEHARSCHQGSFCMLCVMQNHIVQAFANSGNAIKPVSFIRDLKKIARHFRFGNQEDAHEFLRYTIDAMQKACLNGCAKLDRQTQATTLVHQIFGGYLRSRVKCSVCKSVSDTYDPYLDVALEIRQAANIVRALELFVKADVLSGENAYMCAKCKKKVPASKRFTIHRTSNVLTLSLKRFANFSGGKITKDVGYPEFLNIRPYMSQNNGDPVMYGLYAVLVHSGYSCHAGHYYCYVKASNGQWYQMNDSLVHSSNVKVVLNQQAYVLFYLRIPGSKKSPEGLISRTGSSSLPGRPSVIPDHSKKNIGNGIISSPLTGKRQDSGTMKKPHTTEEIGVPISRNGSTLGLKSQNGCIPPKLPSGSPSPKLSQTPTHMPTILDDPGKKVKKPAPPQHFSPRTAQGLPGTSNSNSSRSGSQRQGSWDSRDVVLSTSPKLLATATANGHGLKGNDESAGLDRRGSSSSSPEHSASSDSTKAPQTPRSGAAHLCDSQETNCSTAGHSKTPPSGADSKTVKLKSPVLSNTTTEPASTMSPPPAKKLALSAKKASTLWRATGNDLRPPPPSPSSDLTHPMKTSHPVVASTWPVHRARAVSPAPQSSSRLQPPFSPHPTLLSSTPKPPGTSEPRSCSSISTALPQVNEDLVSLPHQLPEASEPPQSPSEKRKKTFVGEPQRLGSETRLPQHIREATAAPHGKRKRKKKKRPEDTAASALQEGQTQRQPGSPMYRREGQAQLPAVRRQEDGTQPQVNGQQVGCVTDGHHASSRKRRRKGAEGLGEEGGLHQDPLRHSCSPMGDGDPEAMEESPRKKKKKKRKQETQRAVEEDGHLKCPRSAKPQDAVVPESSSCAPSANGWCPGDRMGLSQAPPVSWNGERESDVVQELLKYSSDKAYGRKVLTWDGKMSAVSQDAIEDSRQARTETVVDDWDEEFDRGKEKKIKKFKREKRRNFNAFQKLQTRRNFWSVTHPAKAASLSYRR
Summary of the method: as §1

USP38 = molecular target: T2, USP38 (UniProt Q8NB14)
T2 sequence (whole entry): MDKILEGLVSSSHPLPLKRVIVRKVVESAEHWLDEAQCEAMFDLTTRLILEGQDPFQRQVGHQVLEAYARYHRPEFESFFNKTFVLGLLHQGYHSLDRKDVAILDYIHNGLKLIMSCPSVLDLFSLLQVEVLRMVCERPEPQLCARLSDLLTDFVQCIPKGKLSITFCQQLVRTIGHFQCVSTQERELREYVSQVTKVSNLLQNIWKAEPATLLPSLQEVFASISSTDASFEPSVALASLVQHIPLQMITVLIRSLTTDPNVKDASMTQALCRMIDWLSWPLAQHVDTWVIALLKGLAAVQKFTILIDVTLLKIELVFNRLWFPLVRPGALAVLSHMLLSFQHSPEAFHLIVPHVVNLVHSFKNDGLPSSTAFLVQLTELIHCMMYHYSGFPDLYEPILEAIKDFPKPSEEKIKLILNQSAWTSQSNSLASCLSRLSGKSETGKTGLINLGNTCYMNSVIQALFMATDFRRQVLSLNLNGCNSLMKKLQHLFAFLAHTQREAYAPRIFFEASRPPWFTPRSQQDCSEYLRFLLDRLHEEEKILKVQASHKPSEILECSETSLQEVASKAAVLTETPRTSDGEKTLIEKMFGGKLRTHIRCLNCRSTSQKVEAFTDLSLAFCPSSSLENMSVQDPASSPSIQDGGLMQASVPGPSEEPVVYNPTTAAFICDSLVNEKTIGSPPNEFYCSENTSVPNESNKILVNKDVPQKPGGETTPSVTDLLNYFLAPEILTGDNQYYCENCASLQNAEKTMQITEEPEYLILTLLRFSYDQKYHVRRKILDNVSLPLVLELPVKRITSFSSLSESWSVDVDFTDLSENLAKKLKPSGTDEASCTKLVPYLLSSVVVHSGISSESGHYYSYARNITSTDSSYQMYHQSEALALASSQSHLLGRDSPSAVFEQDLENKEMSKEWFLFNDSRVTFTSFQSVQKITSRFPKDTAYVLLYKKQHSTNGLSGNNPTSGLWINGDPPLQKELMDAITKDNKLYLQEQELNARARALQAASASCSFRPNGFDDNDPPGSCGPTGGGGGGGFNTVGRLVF
Summary of the method: as §1

USP39 = molecular target: T3, USP39 (UniProt Q53GS9)
T3 sequence (whole entry): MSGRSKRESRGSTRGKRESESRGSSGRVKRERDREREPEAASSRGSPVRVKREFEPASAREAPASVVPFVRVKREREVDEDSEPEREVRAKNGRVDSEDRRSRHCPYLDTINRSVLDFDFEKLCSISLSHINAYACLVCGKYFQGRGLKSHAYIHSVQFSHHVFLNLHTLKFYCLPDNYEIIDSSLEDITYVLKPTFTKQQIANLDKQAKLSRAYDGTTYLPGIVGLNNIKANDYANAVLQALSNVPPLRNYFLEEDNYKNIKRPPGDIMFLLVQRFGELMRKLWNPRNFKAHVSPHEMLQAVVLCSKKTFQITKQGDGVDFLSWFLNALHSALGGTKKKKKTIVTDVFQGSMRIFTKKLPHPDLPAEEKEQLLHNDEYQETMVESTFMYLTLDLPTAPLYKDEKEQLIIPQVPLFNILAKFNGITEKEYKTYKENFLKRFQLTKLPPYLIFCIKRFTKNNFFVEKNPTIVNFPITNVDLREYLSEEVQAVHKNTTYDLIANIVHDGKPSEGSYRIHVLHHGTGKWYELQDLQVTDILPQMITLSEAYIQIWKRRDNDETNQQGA
Summary of the method: as §1

USP4 = molecular target: T4, USP4 (UniProt Q13107)
T4 sequence (whole entry): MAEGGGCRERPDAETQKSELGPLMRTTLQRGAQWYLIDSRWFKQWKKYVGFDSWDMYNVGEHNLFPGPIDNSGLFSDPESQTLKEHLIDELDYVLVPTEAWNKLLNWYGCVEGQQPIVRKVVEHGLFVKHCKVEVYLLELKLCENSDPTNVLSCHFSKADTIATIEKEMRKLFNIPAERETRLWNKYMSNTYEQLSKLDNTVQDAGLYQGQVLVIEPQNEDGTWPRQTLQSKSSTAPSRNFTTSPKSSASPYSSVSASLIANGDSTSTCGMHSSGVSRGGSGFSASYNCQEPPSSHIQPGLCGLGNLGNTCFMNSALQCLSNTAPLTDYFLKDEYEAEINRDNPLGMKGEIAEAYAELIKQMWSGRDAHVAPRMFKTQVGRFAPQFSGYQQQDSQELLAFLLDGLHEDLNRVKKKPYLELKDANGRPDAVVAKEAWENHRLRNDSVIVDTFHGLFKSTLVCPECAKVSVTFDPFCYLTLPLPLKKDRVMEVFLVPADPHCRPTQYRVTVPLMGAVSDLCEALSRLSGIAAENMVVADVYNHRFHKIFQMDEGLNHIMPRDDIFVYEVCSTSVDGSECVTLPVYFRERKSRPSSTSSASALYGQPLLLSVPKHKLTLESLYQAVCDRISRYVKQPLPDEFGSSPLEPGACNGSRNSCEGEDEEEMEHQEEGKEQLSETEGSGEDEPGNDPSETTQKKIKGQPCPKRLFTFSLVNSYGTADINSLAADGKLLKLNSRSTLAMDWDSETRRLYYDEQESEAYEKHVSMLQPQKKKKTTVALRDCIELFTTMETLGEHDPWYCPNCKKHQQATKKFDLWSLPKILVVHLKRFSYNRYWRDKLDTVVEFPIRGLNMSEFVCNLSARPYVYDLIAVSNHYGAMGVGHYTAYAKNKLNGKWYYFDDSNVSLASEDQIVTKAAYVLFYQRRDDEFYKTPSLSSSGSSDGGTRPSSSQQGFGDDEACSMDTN
Summary of the method: as §1

Measured: log2 ratio of Biotin-Ahx-Ub-VS probe labelling

USP34, sequence (Q70CQ2 whole entry, the tested form may be a part): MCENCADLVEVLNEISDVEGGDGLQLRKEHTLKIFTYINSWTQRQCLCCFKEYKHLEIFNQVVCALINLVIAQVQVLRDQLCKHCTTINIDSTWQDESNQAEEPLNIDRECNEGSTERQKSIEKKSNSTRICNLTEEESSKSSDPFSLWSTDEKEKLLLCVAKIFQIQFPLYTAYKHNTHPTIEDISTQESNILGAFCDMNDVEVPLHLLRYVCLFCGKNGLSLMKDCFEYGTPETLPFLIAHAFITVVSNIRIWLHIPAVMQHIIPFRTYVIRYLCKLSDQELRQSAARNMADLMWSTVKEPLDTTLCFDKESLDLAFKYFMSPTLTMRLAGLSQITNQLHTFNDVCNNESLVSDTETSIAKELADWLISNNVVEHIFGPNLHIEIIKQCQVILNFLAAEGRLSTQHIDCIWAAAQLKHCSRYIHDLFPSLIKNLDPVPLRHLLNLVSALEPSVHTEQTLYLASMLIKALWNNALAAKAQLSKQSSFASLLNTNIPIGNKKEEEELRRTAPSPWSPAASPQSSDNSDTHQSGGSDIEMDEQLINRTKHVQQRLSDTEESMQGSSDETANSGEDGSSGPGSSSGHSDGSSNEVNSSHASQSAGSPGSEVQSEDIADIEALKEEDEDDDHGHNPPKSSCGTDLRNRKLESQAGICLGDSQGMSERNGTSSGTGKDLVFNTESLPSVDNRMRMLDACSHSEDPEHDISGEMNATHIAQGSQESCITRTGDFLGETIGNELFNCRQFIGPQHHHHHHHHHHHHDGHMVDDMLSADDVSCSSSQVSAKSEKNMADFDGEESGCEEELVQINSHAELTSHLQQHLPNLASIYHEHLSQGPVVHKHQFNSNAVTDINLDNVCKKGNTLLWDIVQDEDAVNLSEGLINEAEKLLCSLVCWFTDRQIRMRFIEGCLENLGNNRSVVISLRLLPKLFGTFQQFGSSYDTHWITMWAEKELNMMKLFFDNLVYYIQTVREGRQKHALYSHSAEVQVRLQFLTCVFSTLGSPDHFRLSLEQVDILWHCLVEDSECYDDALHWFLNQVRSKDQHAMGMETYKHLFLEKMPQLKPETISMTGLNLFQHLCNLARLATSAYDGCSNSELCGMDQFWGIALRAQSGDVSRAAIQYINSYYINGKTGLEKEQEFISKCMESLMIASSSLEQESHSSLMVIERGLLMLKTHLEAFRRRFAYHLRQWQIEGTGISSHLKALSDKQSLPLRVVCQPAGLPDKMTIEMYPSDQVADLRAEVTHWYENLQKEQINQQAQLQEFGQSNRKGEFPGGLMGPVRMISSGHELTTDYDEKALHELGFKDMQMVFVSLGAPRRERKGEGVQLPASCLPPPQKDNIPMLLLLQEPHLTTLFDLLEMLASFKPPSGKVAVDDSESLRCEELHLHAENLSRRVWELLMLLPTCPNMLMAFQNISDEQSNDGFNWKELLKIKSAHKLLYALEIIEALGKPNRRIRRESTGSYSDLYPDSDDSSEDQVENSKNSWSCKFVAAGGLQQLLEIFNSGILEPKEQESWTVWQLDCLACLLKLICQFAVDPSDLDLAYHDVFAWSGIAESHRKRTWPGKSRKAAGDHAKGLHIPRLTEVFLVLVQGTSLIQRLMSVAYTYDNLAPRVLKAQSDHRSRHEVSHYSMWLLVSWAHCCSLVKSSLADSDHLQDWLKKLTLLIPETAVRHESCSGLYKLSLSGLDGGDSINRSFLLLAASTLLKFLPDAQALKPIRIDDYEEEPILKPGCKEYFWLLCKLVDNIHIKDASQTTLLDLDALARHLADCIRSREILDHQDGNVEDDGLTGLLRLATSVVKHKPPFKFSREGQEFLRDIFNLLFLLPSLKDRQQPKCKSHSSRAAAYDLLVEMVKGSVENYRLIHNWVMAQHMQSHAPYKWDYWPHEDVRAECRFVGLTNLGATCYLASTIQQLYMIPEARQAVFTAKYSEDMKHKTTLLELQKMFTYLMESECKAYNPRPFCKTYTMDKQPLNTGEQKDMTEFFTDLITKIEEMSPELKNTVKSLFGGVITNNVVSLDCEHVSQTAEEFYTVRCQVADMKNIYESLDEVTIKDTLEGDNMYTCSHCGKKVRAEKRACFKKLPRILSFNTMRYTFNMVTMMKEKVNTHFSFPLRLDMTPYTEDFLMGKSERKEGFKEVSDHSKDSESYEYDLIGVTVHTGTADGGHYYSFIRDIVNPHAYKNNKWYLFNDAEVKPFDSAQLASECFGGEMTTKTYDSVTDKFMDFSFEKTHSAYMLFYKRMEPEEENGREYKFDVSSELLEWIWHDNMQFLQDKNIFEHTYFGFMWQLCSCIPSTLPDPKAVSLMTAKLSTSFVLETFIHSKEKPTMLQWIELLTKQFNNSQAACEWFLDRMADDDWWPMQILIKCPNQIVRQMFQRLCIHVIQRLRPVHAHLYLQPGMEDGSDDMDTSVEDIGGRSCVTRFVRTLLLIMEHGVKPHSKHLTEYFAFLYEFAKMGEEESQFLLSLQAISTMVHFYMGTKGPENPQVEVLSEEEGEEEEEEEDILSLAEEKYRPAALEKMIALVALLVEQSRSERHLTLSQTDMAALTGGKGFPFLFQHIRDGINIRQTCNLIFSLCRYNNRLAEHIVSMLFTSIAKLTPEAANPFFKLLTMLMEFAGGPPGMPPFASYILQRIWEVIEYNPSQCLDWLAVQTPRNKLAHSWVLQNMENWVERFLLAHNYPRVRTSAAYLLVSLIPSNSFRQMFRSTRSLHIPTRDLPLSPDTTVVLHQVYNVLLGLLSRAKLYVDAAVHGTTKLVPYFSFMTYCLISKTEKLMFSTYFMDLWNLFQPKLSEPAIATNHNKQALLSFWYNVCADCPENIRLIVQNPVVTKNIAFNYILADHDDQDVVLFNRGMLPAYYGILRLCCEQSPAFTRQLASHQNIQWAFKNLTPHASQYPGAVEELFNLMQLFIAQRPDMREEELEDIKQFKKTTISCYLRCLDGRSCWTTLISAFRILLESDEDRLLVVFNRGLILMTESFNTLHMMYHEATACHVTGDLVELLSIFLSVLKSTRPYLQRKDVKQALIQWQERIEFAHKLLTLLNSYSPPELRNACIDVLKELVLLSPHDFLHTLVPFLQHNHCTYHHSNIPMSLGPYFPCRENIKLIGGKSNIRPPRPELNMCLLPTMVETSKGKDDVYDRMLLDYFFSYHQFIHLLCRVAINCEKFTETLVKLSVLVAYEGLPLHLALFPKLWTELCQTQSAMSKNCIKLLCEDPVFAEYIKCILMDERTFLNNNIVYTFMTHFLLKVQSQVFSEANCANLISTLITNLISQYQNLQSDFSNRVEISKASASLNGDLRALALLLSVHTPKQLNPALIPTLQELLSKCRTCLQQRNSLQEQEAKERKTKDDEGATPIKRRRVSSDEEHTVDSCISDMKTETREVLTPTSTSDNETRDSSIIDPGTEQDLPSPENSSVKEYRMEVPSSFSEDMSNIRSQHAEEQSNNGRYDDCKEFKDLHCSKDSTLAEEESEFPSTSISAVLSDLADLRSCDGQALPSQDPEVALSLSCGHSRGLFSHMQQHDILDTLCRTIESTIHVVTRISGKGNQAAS

CN(CCC(O)c1ccc(Br)cc1)C(=O)CCl (stereo not given)
inactive: USP34 -0.261 | USP36 -0.0809 | USP38 -0.17 | USP39 -0.00535 | USP4 -0.206

Source: the supplement of paper PMC11732987, “Enantioselective OTUD7B fragment discovery through chemoproteomics screening and high-throughput optimisation” (Communications Chemistry, 2025)
